Compound activity (PubChem BioAssay)
MITF primary: inhibitors of human MITF | AlphaScreen MITF homodimerization, bead proximity signal | inhibition, % at 2.6 µM | 650,000 compounds, 0.91% hits; in the data active means inhibition above about 50%;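 further: 0% = vehicle wells with protein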
GPR151 activ: activates the human receptor GPR151; Q8TDV0; PathHunter beta-arrestin GPR151 cells, luminescence; activation, % at 11.2 µM; 650,000 compounds, 1% hits; AID 1508602; in the data active means activation above about 4.9%;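 further: 0% = median of compound wells and 100% = cells with positive control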
Target sequence (Q8TDV0 whole entry, looked up): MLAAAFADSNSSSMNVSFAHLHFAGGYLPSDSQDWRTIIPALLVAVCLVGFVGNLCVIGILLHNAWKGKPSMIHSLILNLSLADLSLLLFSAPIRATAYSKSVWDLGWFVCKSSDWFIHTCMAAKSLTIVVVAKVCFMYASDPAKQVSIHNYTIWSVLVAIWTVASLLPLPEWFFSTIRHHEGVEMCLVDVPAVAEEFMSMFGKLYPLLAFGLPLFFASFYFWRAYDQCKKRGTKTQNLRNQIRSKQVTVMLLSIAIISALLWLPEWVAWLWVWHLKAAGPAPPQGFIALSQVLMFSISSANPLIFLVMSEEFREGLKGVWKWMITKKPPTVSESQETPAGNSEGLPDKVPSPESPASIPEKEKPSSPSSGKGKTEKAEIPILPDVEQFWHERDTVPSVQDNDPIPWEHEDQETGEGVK
TEAD-YAP inh: TEAD-YAP interaction inhibition; HEK-TIYL cells, TEAD-Gal4/YAP UAS-luciferase luminescence; inhibition, % at 9.12 µM; 640,000 compounds, 1.4% hits; AID 1259422; in the data active means inhibition above about 32%;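 further: 0% = median of test compound wells and 100% = reference inhibitor wells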
FBW7 act: activators of human E3 ligase FBW7; Q969H0; AlphaScreen FBW7–phospho-cyclin E peptide binding, activator screen; normalized activity (activation), % at 26.1 µM; 650,000 compounds, 0.13% hits; in the data active means normalized activity above about 1.9%;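 further: purified mutant Fbw7 with reduced substrate affinity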
MITF inh conf: human MITF inhibition, confirmation | shares compounds with MITF primary | AID 1259372 | 4,700 compounds, 16% hits | AlphaScreen MITF homodimerization, biotin/His-MITF beads | inhibition, % at 2.6 µM;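 active means inhibition above a cutoff derived from the DMSO control wells, cut at about 28% in these data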;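 further: 0% = MITF dimer wells with DMSO only; inhibitors lower the bead chemiluminescence by keeping MITF from dimerizing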
AlphaScreen DR: counter-screen: compounds optically interfering with AlphaScreen. shares compounds with MITF primary. AlphaScreen optical interference counterscreen, cell-free. IC50, µM. 480 compounds, 6% hits; call rule not given here
AlphaScreen intf2: AlphaScreen optical interference, counter-screen; inhibition, % at 2.6 µM; shares compounds with MITF primary; 4,700 compounds, 7.6% hits; LysRS AlphaScreen counterscreen, signal interference, triplicate; AID 1259376;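 active means inhibition above a cutoff derived from the DMSO control wells, cut at about 30% in these data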
* marks the source's active call; other numbers are inactive results. Hits are enriched below; roughly 3.5% of the tested compounds scored in any of these assays.

For Cc1ccc(NC(=O)/C(C#N)=C\c2ccc(O)cc2)cc1 the results were MITF primary -16, GPR151 activ 4, TEAD-YAP inh -28 and FBW7 act 0.
For CCOc1cc(CN2CCN(Cc3ccccc3[N+](=O)[O-])CC2)ccc1OC the results were MITF primary 71*, GPR151 activ -1, TEAD-YAP inh -7, FBW7 act 0, MITF inh conf -5 and AlphaScreen intf2 1.
Screening Cc1ccc(-c2nc(N3N=C(c4ccc(Br)cc4)CC3c3cccc(Br)c3)nc3ccccc23)cc1 (configuration not stated) returned MITF primary -2, GPR151 activ 0, TEAD-YAP inh -15 and FBW7 act 0.
`O=C(/C=C/c1ccco1)Nc1cccc(NC(=O)/C=C/c2ccco2)n1` gave MITF primary 82*, GPR151 activ -1, TEAD-YAP inh -48, FBW7 act 0, MITF inh conf 49*, AlphaScreen DR >6.7 and AlphaScreen intf2 1.
`Cc1cc(C)cc(-n2nnc3c(=O)n(Cc4ccc(Cl)c(Cl)c4)cnc32)c1` gave MITF primary 15, GPR151 activ -1, TEAD-YAP inh 4 and FBW7 act 0.
Screening CC1NC(=O)NC1CCCCCC(=O)OCC(=O)c1ccccc1 (configuration not stated) returned MITF primary 115*, GPR151 activ -2, TEAD-YAP inh -9, FBW7 act -1, MITF inh conf 118* and AlphaScreen intf2 100*.
Screening COc1cccc(OC)c1C(=O)N1CCN(Cc2ccccc2[N+](=O)[O-])CC1 returned MITF primary 56*, GPR151 activ 0, TEAD-YAP inh -8, FBW7 act 0, MITF inh conf -1 and AlphaScreen intf2 -6.
CC(C)C[C@@H]1NC(=O)[C@H]2CN(C(=O)NCc3ccccc3)CCN2C1=O was read as MITF primary 78*, GPR151 activ 0, TEAD-YAP inh 11, FBW7 act 0, MITF inh conf 72*, AlphaScreen DR >6.5 and AlphaScreen intf2 -5.
For O=S(=O)(c1cccc2cnccc12)N1CCCN(S(=O)(=O)c2cccc3cnccc23)CC1 the results were MITF primary -4, GPR151 activ -1, TEAD-YAP inh -1 and FBW7 act 0.
For Cc1cc(Cl)cc(Br)c1OCCCCn1cncn1 the results were MITF primary 63*, GPR151 activ -1, TEAD-YAP inh 9, FBW7 act 0, MITF inh conf 0 and AlphaScreen intf2 -4.
O=C1OC(c2cccc([N+](=O)[O-])c2)=N/C1=C\c1ccc(OCc2ccccc2)cc1 was read as MITF primary 64*, GPR151 activ 0, TEAD-YAP inh 14, FBW7 act 0, MITF inh conf 37* and AlphaScreen intf2 16.
COc1cccc(CN2CCNC(=O)C2CC(=O)N(C)Cc2ccno2)c1 (configuration not stated) was read as MITF primary -11, GPR151 activ -1, TEAD-YAP inh -5 and FBW7 act 0.
Cc1ccc(OCCCn2cncn2)c(I)c1 was read as MITF primary 54*, GPR151 activ 0, TEAD-YAP inh -9, FBW7 act 0, MITF inh conf -13 and AlphaScreen intf2 -5.
`Cn1ncc2c(Nc3ccc(Cl)cc3Cl)ncnc21` gave MITF primary 12, GPR151 activ 1, TEAD-YAP inh 2 and FBW7 act 0.
CC(C)OC(=O)/C=C1\CC(c2ccccc2)N(Cc2ccccc2)CC1(C)O (configuration not stated) was read as MITF primary -4, GPR151 activ 1, TEAD-YAP inh -9 and FBW7 act 0.
Screening CCOC(=O)C(C)Oc1cc(Br)c(C=O)cc1OC (configuration not stated) returned MITF primary 4, GPR151 activ 0, TEAD-YAP inh 4 and FBW7 act 0.
`NC(=O)c1ccccc1NC(=O)c1ccc(-c2ccccc2)cc1` gave MITF primary 1, GPR151 activ -1, TEAD-YAP inh -18 and FBW7 act 0.
CCOC(=O)CN(Cc1c(Cl)cccc1Cl)S(=O)(=O)c1ccc(Br)cc1 was read as MITF primary -8, GPR151 activ 0, TEAD-YAP inh -12 and FBW7 act 0.
For O=C(Nc1nnc(-c2cccs2)o1)c1ccc([N+](=O)[O-])s1 the results were MITF primary 8, GPR151 activ -1, TEAD-YAP inh 4 and FBW7 act 0.
